# Test results published in PubChem BioAssay (NCATS).
# Inconclusive results are not listed. The source made the active and inactive calls. Calls follow the shape of the dose curve; as a rule, active = well fitted inhibition curve with a large enough effect; inconclusive = small, poorly fitted or top-dose-only effect; inactive = flat fitted curve, though single readings scatter.
# Biological target: Glutathione peroxidase 1 (Homo sapiens) (UniProt P07203)
# Experiment: Primary qHTS Assay for Inhibitors of Recombinant Selenoprotein Glutathione Peroxidase 1 (GPX1) (AID 1845191); also: nearly all actives have a fitted effect of over 65% in size
# Details: recombinant GPX1, GR-coupled NADPH fluorescence, 15 min; series mostly up to 48.8 µM; activity, negative = inhibition: at the top concentration
# Outline: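 GPX1 10 nM, GR 100 nM, GSH 1 mM, NADPH 0.5 mM, CHP 0.5 mM (final). 30-min cpd preincubation, RT. Ex340/Em450 read t=0, t=15 min.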
# % is scaled to controls: 0 for no effect and ±100 for the full control effect.
# Glutathione peroxidase 1 (Homo sapiens), sequence (P07203 whole entry, looked up): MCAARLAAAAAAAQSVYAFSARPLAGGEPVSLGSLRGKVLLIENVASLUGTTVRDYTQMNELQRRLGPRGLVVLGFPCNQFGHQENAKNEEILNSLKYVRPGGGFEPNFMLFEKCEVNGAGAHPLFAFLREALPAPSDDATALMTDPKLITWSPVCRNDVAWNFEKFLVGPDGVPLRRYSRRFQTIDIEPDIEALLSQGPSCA
SMILES,outcome,"activity, negative = inhibition"
CC1(C)CC[C@]23CO[C@@]4(CCC5[C@@]6(C)CC[C@H](O[C@@H]7OC[C@H](O[C@@H]8O[C@H](CO)[C@@H](O)[C@H](O)[C@H]8O[C@@H]8OC[C@@H](O)[C@H](O)[C@H]8O)[C@H](O)[C@H]7O[C@@H]7O[C@H](CO)[C@@H](O)[C@H](O)[C@H]7O)[C@@](C)(CO)C6CC[C@@]5(C)[C@]4(C)C[C@H]2O)[C@@H]3C1 (stereo not given in full),inactive [at 15.3 µM],
O=P(O)(O)OC(Cn1cncn1)(Cn1cncn1)c1ccc(F)cc1F,inactive,
CC(=O)OC1C(O)CC2(C)C(CCC3(C)C2CC=C2C4C5(CCC(CO[C@@H]6O[C@H](CO)[C@@H](O)[C@H](O)[C@H]6O)(OC5=O)C4(C)O)C(O)CC23C)C1(C)C (stereo not given in full),inactive [at 15.3 µM],
C[C@H]1C[C@@H]2[C@H]([C@@H](O)C[C@@]3(C)[C@H]2CC[C@]3(O)C(=O)COC(=O)CCC(=O)O)[C@@]2(C)C=CC(=O)C=C12,inactive,
CC(=O)O[C@H]1CC[C@@]2(C)C(=CC[C@H]3[C@@H]4CC[C@H](C(C)=O)[C@@]4(C)CC[C@@H]32)C1,,-10% (inactive)
CCNC(=O)c1noc(-c2cc(Cl)c(O)cc2O)c1-c1ccc(OC)cc1,,-25.3% (inactive)
COc1ccc(C(=O)Nc2ccccc2CCC2CCCCN2C)cc1 (stereo not given),,-11.6% (inactive)
Cc1cccc(C)c1N(CCCc1cccnc1)C(=O)C(C)N (stereo not given),,3.91% (inactive)
CN1CCC(c2cn(C)c3ccc(OS(=O)(=O)c4c(F)cccc4F)cc23)CC1,inactive,
C[C@@H]1O[C@@H](O[C@H]2[C@H](O[C@H]3CC[C@@]4(C)C(CC[C@]5(C)C4C=C[C@]46OC[C@@]7(CCC(C)(C)C[C@H]74)[C@@H](O[C@@H]4O[C@@H](C)[C@H](O)[C@@H](O)[C@H]4O)C[C@]65C)[C@]3(C)CO)O[C@H](CO)[C@@H](O)[C@@H]2O[C@@H]2O[C@H](CO)[C@@H](O)[C@H](O)[C@H]2O)[C@H](O)[C@H](O)[C@H]1O (stereo not given in full),,3.02% [at 15.3 µM] (inactive)
